# Results filed as inconclusive are left out. A call without a number means that no potency is given here. Unmarked numbers belong to inactive results. Activity calls are given as the source filed them. The call rests on the fitted dose curve; in most records, active means well fitted curve in the direction sought with a large enough effect; inconclusive means small, poorly fitted or top-dose-only effect, or another doubt; inactive means no such curve, though single readings can be large; an effect the other way counts as inactive or inconclusive.
# How the values were obtained:
# [1] = tested on: NIH3T3; assay: qHTS assay to identify novel small-molecules to repurpose for Merkel cell carcinoma treatment (AID 1296009); conditions: MCC and control cell lines, CellTiter-Glo viability, 72 h; at 44.8 µM (top of the series) unless noted; further: nearly all actives have a fitted effect of over 60% in size
# How it was run: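 Cell viability measured by CellTiter-Glo following 72 hr compound treatment at 37 degree celsius, with NPC and MIPE libraries tested in 8- and 11-point concentration series.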
# [2] = tested on: C33A; assay: Primary qHTS to identify gynecologic anti-cancer compounds using libraries of approved drugs and bioactive compounds (AID 1345084); conditions: Gynecologic cancer cell panel viability, ATPlite luminescence, 48 h; series mostly up to 57.5 µM; further: nearly all actives have a fitted effect of over 55% in size; further: potency means the concentration at half of the fitted maximal effect
# How it was run: (§1)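 Cell viability after 48 h drug treatment, ATPlite luminescence readout; five doses.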
# [3] = tested on: CAOV3; assay: as above; conditions: Gynecologic cancer cell panel viability, ATPlite luminescence, 48 h; series mostly up to 57.5 µM
# How it was run: as §1
# [4] = tested on: CASKI; assay: as above; conditions: Gynecologic cancer cell panel viability, ATPlite luminescence, 48 h; series mostly up to 57.5 µM
# How it was run: as §1
# [5] = tested on: Es-2; assay: as above; conditions: Gynecologic cancer cell panel viability, ATPlite luminescence, 48 h; series mostly up to 57.5 µM
# How it was run: as §1
# [6] = tested on: HeLa; assay: as above; conditions: Gynecologic cancer cell panel viability, ATPlite luminescence, 48 h; series mostly up to 57.5 µM
# How it was run: as §1
# [7] = tested on: Hek293T; assay: as above; conditions: Gynecologic cancer cell panel viability, ATPlite luminescence, 48 h, control line for the selectivity index; series mostly up to 57.5 µM
# How it was run: as §1
# [8] = tested on: JEG-3; assay: as above; conditions: Gynecologic cancer cell panel viability, ATPlite luminescence, 48 h; series mostly up to 57.5 µM
# How it was run: as §1
compound,measurement,setting,value
COC(=O)c1ccc(OC)cc1O[C@@H]1O[C@H](CO[C@@H]2OC[C@@H](O)[C@H](O)[C@H]2O)[C@@H](O)[C@H](O)[C@H]1O,outcome,[1],inactive [at 17.4 µM]
same,Potency,[2],inactive
same,Potency,[3],inactive
same,outcome,[4],inactive
same,Potency,[5],inactive
same,Potency,[6],inactive
same,Potency,[7],inactive
same,Potency,[8],inactive
COc1cc(Nc2nc3c(s2)CCCC3c2ccccc2)ccc1-n1cnc(C)c1 (centres undefined),outcome,[1],inactive [at 9.27 µM]
same,"activity change, negative = cytotoxicity",[2],6.98% [at 11.6 µM]
same,"activity change, negative = cytotoxicity",[3],6.61% [at 11.6 µM]
same,"activity change, negative = cytotoxicity",[4],15.8% [at 11.6 µM]
same,"activity change, negative = cytotoxicity",[5],3.55% [at 11.6 µM]
same,"activity change, negative = cytotoxicity",[6],-6.36% [at 11.6 µM]
same,"activity change, negative = cytotoxicity",[7],8.6% [at 11.6 µM]
same,"activity change, negative = cytotoxicity",[8],2.94% [at 11.6 µM]
CC1(C)CCCC2(C)c3c4c(c(=O)oc(=O)c3=CCC12)=CCC1C(C)(C)CCCC41C (centres undefined),outcome,[1],inactive [at 17.4 µM]
same,Potency,[2],inactive
same,Potency,[3],inactive
same,outcome,[4],inactive
same,Potency,[5],inactive
same,Potency,[6],inactive
same,Potency,[7],inactive
same,Potency,[8],inactive
O=C(O)c1ccnc2cc(C(OCC3CCC(F)(F)CC3)c3ccccc3Cl)[nH]c12 (centres undefined),outcome,[1],inactive
same,Potency,[2],inactive
same,Potency,[3],inactive
same,outcome,[4],inactive
same,Potency,[5],inactive
same,Potency,[7],inactive
same,Potency,[8],inactive
COc1ccc(/C=C/C(=O)O[C@@H]2[C@@H](OC(C)=O)[C@@H](OC(C)=O)[C@H](O[C@H]3[C@@H]4C=CO[C@@H](O[C@@H]5O[C@H](CO)[C@@H](O)[C@H](O)[C@H]5O)[C@@H]4[C@@]4(CO)O[C@@H]34)O[C@H]2C)cc1,outcome,[1],inactive [at 17.4 µM]
same,Potency,[2],inactive
same,Potency,[3],inactive
same,outcome,[4],inactive
same,Potency,[5],inactive
same,Potency,[6],inactive
same,Potency,[7],inactive
same,Potency,[8],inactive
Cc1cc(O[C@@H]2O[C@H](COC(=O)CC(=O)O)[C@@H](O)[C@H](O)[C@H]2O)c(C(C)C)cc1O,outcome,[1],inactive [at 17.4 µM]
same,Potency,[2],inactive
same,Potency,[3],inactive
same,outcome,[4],inactive
same,Potency,[5],inactive
same,Potency,[6],inactive
same,Potency,[7],inactive
same,Potency,[8],inactive
CC1OC(O[C@@H]2[C@@H](O)[C@H](OC(=O)[C@]34CCC(C)(C)C[C@H]3C3=CCC5[C@@]6(C)CC[C@H](O[C@@H]7O[C@H](C(=O)O)[C@@H](O)[C@H](O[C@@H]8OC[C@@H](O)[C@H](O)[C@H]8O)[C@H]7O[C@@H]7O[C@H](CO)[C@H](O)[C@H](O)[C@H]7O)[C@@](C)(C=O)C6CC[C@@]5(C)[C@]3(C)C[C@H]4O)O[C@H](C)[C@@H]2OC2OC(C)C(OC3OCC(O)C(O)C3O)C(O)C2O)C(O)C(O)C1O (some centres undefined),outcome,[1],inactive [at 9.27 µM]
same,"activity change, negative = cytotoxicity",[2],2.48% [at 6.55 µM]
same,"activity change, negative = cytotoxicity",[3],7.91% [at 6.55 µM]
same,"activity change, negative = cytotoxicity",[4],19.4% [at 6.55 µM]
same,"activity change, negative = cytotoxicity",[5],-0.176% [at 6.55 µM]
same,"activity change, negative = cytotoxicity",[6],18.4% [at 6.55 µM]
same,"activity change, negative = cytotoxicity",[7],1.68% [at 6.55 µM]
same,"activity change, negative = cytotoxicity",[8],0.0438% [at 6.55 µM]
COC(=O)[C@H](O)[C@H]1C(C)(C)[C@H](OC(C)=O)[C@@]2(O)C(=O)[C@]1(C)C1CC[C@]3(C)C(CC(=O)O[C@H]3c3ccoc3)[C@]13O[C@@H]32 (some centres undefined),outcome,[1],inactive [at 17.4 µM]
same,Potency,[2],inactive
same,Potency,[3],inactive
same,outcome,[4],inactive
same,Potency,[5],inactive
same,Potency,[6],inactive
same,Potency,[7],inactive
same,Potency,[8],inactive
C=C1C2CCC3C(CCC4[C@@]3(C)CCC[C@@]4(C)C(=O)O)(C2)[C@@H]1OC(=O)/C(C)=C\C (some centres undefined),outcome,[1],inactive [at 17.4 µM]
same,Potency,[2],inactive
same,Potency,[3],inactive
same,outcome,[4],inactive
same,Potency,[8],inactive
CCC(C)/C=C(C)/C=C/C1=CC2=CC(=O)C(C)(O)C(OC(C)=O)C2CO1 (centres undefined),outcome,[1],inactive
same,Potency,[2],inactive
same,Potency,[3],inactive
same,outcome,[4],inactive
same,Potency,[5],inactive
same,Potency,[6],inactive
same,Potency,[7],inactive
same,Potency,[8],inactive
Cc1ccc(C)c(NC(=O)CNS(=O)(=O)c2ccc3[nH]c(=O)oc3c2)c1,outcome,[1],inactive
same,Potency,[2],inactive
same,Potency,[3],inactive
same,Potency,[5],inactive
same,Potency,[6],inactive
same,Potency,[7],inactive
same,Potency,[8],inactive
C=Cc1cc2oc(-c3ccc(O)c(F)c3)nc2cc1O,outcome,[1],inactive
same,Potency,[2],inactive
same,Potency,[3],inactive
same,outcome,[4],inactive
same,Potency,[5],inactive
same,Potency,[7],inactive
same,Potency,[8],inactive
CC(=O)OC1(C)CC(O)C2(O)C=COC(OC3OC(CO)C(O)C(O)C3O)C12 (centres undefined),outcome,[1],inactive [at 17.4 µM]
same,Potency,[2],inactive
same,Potency,[3],inactive
same,outcome,[4],inactive
same,Potency,[5],inactive
same,Potency,[6],inactive
same,Potency,[7],inactive
same,Potency,[8],inactive
C=CC1(C)C=C2CC[C@H]3[C@@](C)(C(=O)O)CCC[C@]3(C)C2CC1 (some centres undefined),outcome,[1],inactive
same,Potency,[2],inactive
same,Potency,[3],inactive
same,outcome,[4],inactive
same,Potency,[5],inactive
same,Potency,[6],inactive
same,Potency,[7],inactive
same,Potency,[8],inactive
FC(F)(F)Oc1ccc(-c2ccc3nnc(C(F)(F)F)n3c2)cc1,outcome,[1],inactive
same,Potency,[2],inactive
same,Potency,[3],inactive
same,outcome,[4],inactive
same,Potency,[5],inactive
same,Potency,[7],inactive
same,Potency,[8],inactive
CC(C)=C1CC2C(CCC2(C)O)C(C)(O)CC1=O (centres undefined),Potency,[2],inactive
same,Potency,[3],inactive
same,outcome,[4],inactive
same,Potency,[5],inactive
same,Potency,[6],inactive
same,Potency,[7],inactive
same,Potency,[8],inactive
C[C@@H]1C[C@@H](O)[C@@]23CO[C@]2(CO)CCC[C@@H]3[C@@]12C[C@@H](c1ccoc1)OC2=O,outcome,[1],inactive
same,Potency,[2],inactive
same,outcome,[4],inactive
same,Potency,[5],inactive
same,Potency,[6],inactive
same,Potency,[7],inactive
same,Potency,[8],inactive
Cc1ncc(Cl)cc1NCc1ccc(C(=O)NC(CC2CCCC2)C(=O)NC2CC2)s1 (centres undefined),outcome,[1],inactive
same,Potency,[2],inactive
same,outcome,[4],inactive
same,Potency,[5],inactive
same,Potency,[6],inactive
same,Potency,[7],inactive
same,Potency,[8],inactive
COC(=O)[C@]1(C)CCC[C@@]2(C)[C@@H]3CC[C@@H]4C[C@@]3(CC[C@@H]21)C[C@H]4C(=O)O,outcome,[1],inactive
same,Potency,[2],inactive
same,outcome,[4],inactive
same,Potency,[5],inactive
same,Potency,[6],inactive
same,Potency,[7],inactive
same,Potency,[8],inactive
CC(=O)Nc1cccc2c1c(Sc1ccc(Cl)cc1)c(C)n2CC(=O)O,outcome,[1],inactive
same,Potency,[5],inactive
same,Potency,[8],inactive
CCC1(O)CC2c3cc(OC)c(OC)cc3CCN2CC1CC(C)C (centres undefined),Potency,[2],inactive
same,Potency,[3],inactive
same,outcome,[4],inactive
same,Potency,[5],inactive
same,Potency,[6],inactive
same,Potency,[7],inactive
same,Potency,[8],inactive
C=CC(C)(CCC=C(C)C)O[C@@H]1O[C@H](CO)[C@@H](O)[C@H](O)[C@H]1O (some centres undefined),outcome,[1],inactive
same,Potency,[2],inactive
same,outcome,[4],inactive
same,Potency,[5],inactive
same,Potency,[6],inactive
same,Potency,[7],inactive
same,Potency,[8],inactive
Cc1nnc(-c2ccc3occ(-c4ccc(S(C)=O)cc4)c3c2)o1 (centres undefined),outcome,[1],inactive
same,outcome,[4],inactive
same,Potency,[6],inactive
same,Potency,[7],inactive
same,Potency,[8],inactive
CC(NC(=O)CC(=O)O)C(=O)Nc1ccccc1C(N)=O (centres undefined),outcome,[1],inactive
same,Potency,[2],inactive
same,Potency,[3],inactive
same,Potency,[5],inactive
same,Potency,[6],inactive
same,Potency,[7],inactive
same,Potency,[8],inactive
O=C(O)CCc1cc2ccoc2cc1O[C@@H]1O[C@H](CO)[C@@H](O)[C@H](O)[C@H]1O,outcome,[1],inactive
same,Potency,[2],inactive
same,Potency,[3],inactive
same,Potency,[5],inactive
same,Potency,[6],inactive
same,Potency,[7],inactive
same,Potency,[8],inactive
C/C=C(\C)C(=O)OC1C(C)C2(O)C3C=C(C)C(=O)C3CC(CO)=CC2C2C(C)(C)C12OC(C)=O (centres undefined),outcome,[1],inactive [at 17.4 µM]
same,Potency,[3],inactive
same,outcome,[4],inactive
same,Potency,[5],112 nM (active)
same,Potency,[6],inactive
same,Potency,[7],inactive
same,Potency,[8],inactive

# Reference: PubChem BioAssay (NCATS)
